# Measured values: the supplement of paper PMC8728848
# About 410 targets per protein were measured; listed, in parts, are those with the strongest signals and a random draw of the rest.
# Key:
# Experiment in all cases: glycan array binding signal (z-score within array); higher = stronger binding
# Settings in all cases: glycan notation: IUPAC condensed, linker removed
# Fuc(a1-2)Gal = molecular target: Fuc(a1-2)Gal
# Outline: (§1)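 Glycan array data were curated from 3228 arrays in the Consortium for Functional Glycomics database and kept only where the protein sequence was available. Glycan names were converted to IUPAC-condensed notation, and columns mapping to the same glycan were averaged. The binding signal is a within-array Z-score, averaged across arrays of the same protein sequence at different concentrations or buffers and across linkers. Negative Z-scores can be read as non-binding.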
# [1] = molecular target: Fuc(a1-2)Gal(b1-3)GalNAc(a1-3)[Fuc(a1-2)]Gal(b1-4)Glc
# Outline: as §1
# [2] = molecular target: Fuc(a1-2)[Gal(a1-3)]Gal(b1-4)GlcNAc(b1-3)[Fuc(a1-2)[Gal(a1-3)]Gal(b1-4)GlcNAc(b1-6)]GalNAc
# Outline: as §1
# [3] = molecular target: Fuc(a1-2)[Gal(a1-3)]Gal(b1-4)[Fuc(a1-3)]GlcNAc(b1-3)GalNAc
# Outline: as §1
# [4] = molecular target: Fuc(a1-2)[GalNAc(a1-3)]Gal(b1-3)GlcNAc(b1-6)GalNAc
# Outline: as §1
# [5] = molecular target: Fuc(a1-2)[GalNAc(a1-3)]Gal(b1-4)GlcNAc(b1-3)Gal(b1-4)GlcNAc(b1-3)Gal(b1-4)GlcNAc
# Outline: as §1
# [6] = molecular target: Fuc(a1-3)[Gal(b1-4)]GlcNAc(b1-6)GalNAc
# Outline: as §1
# [7] = molecular target: Fuc(a1-3)[GalNAc(b1-4)]GlcNAc6S
# Outline: as §1
# Gal(a1-4)Gal(b1-4)Glc = molecular target: Gal(a1-4)Gal(b1-4)Glc
# Outline: as §1
# Gal(b1-3)Gal(b1-4)GlcNAc = molecular target: Gal(b1-3)Gal(b1-4)GlcNAc
# Outline: as §1
# [8] = molecular target: Gal(b1-3)GlcNAc(b1-3)Gal(b1-4)GlcNAc(b1-2)[Gal(b1-3)GlcNAc(b1-3)Gal(b1-4)GlcNAc(b1-6)]Man(a1-6)[Gal(b1-3)GlcNAc(b1-3)Gal(b1-4)GlcNAc(b1-2)Man(a1-3)]Man(b1-4)GlcNAc(b1-4)[Fuc(a1-6)]GlcNAc
# Outline: as §1
# [9] = molecular target: Gal(b1-3)GlcNAc(b1-3)Gal(b1-4)GlcNAc(b1-3)Gal(b1-4)GlcNAc(b1-2)[Gal(b1-3)GlcNAc(b1-3)Gal(b1-4)GlcNAc(b1-3)Gal(b1-4)GlcNAc(b1-6)]Man(a1-6)[Gal(b1-3)GlcNAc(b1-3)Gal(b1-4)GlcNAc(b1-3)Gal(b1-4)GlcNAc(b1-2)Man(a1-3)]Man(b1-4)GlcNAc(b1-4)[Fuc(a1-6)]GlcNAc
# Outline: as §1
# [10] = molecular target: Gal(b1-4)GlcNAc(b1-2)Man(a1-3)[Gal(b1-4)GlcNAc(b1-2)Man(a1-6)]Man(b1-4)GlcNAc(b1-4)GlcNAc
# Outline: as §1
# [11] = molecular target: Gal(b1-4)GlcNAc(b1-2)[Gal(b1-4)GlcNAc(b1-4)]Man(a1-3)[Gal(b1-4)GlcNAc(b1-2)Man(a1-6)]Man(b1-4)GlcNAc(b1-4)GlcNAc
# Outline: as §1
# [12] = molecular target: Gal(b1-4)GlcNAc(b1-3)Gal(b1-4)GlcNAc(b1-2)[Gal(b1-4)GlcNAc(b1-3)Gal(b1-4)GlcNAc(b1-6)]Man(a1-6)[Gal(b1-4)GlcNAc(b1-3)Gal(b1-4)GlcNAc(b1-2)Man(a1-3)]Man(b1-4)GlcNAc(b1-4)[Fuc(a1-6)]GlcNAc
# Outline: as §1
# [13] = molecular target: Gal(b1-4)GlcNAc(b1-3)Gal(b1-4)GlcNAc(b1-3)Gal(b1-4)GlcNAc(b1-2)[Gal(b1-4)GlcNAc(b1-3)Gal(b1-4)GlcNAc(b1-3)Gal(b1-4)GlcNAc(b1-6)]Man(a1-6)[Gal(b1-4)GlcNAc(b1-3)Gal(b1-4)GlcNAc(b1-3)Gal(b1-4)GlcNAc(b1-2)Man(a1-3)]Man(b1-4)GlcNAc(b1-4)[Fuc(a1-6)]GlcNAc
# Outline: as §1
# [14] = molecular target: Gal(b1-4)GlcNAc(b1-3)Gal(b1-4)GlcNAc(b1-3)Gal(b1-4)GlcNAc(b1-3)Gal(b1-4)GlcNAc(b1-2)Man(a1-3)[Gal(b1-4)GlcNAc(b1-3)Gal(b1-4)GlcNAc(b1-3)Gal(b1-4)GlcNAc(b1-3)Gal(b1-4)GlcNAc(b1-2)Man(a1-6)]Man(b1-4)GlcNAc(b1-4)GlcNAc
# Outline: as §1
# [15] = molecular target: Gal(b1-4)GlcNAc(b1-3)Gal(b1-4)GlcNAc(b1-3)Gal(b1-4)GlcNAc(b1-3)Gal(b1-4)GlcNAc(b1-2)Man(a1-3)[Gal(b1-4)GlcNAc(b1-3)Gal(b1-4)GlcNAc(b1-3)Gal(b1-4)GlcNAc(b1-3)Gal(b1-4)GlcNAc(b1-2)Man(a1-6)]Man(b1-4)GlcNAc(b1-4)[Fuc(a1-6)]GlcNAc
# Outline: as §1
# [16] = molecular target: Gal(b1-4)GlcNAc(b1-3)Gal(b1-4)GlcNAc(b1-3)Gal(b1-4)GlcNAc(b1-3)Gal(b1-4)GlcNAc(b1-2)[Gal(b1-4)GlcNAc(b1-3)Gal(b1-4)GlcNAc(b1-3)Gal(b1-4)GlcNAc(b1-3)Gal(b1-4)GlcNAc(b1-6)]Man(a1-6)[Gal(b1-4)GlcNAc(b1-3)Gal(b1-4)GlcNAc(b1-3)Gal(b1-4)GlcNAc(b1-3)Gal(b1-4)GlcNAc(b1-2)Man(a1-3)]Man(b1-4)GlcNAc(b1-4)[Fuc(a1-6)]GlcNAc
# Outline: as §1
# [17] = molecular target: Gal(b1-4)GlcNAc(b1-3)Gal(b1-4)GlcNAc(b1-3)Gal(b1-4)GlcNAc(b1-3)Gal(b1-4)GlcNAc(b1-3)Gal(b1-4)GlcNAc(b1-2)Man(a1-3)[Gal(b1-4)GlcNAc(b1-3)Gal(b1-4)GlcNAc(b1-3)Gal(b1-4)GlcNAc(b1-3)Gal(b1-4)GlcNAc(b1-3)Gal(b1-4)GlcNAc(b1-2)Man(a1-6)]Man(b1-4)GlcNAc(b1-4)GlcNAc
# Outline: as §1
# [18] = molecular target: Gal(b1-4)GlcNAc(b1-3)Gal(b1-4)GlcNAc(b1-3)Gal(b1-4)GlcNAc(b1-3)Gal(b1-4)GlcNAc(b1-3)Gal(b1-4)GlcNAc(b1-2)Man(a1-3)[Gal(b1-4)GlcNAc(b1-3)Gal(b1-4)GlcNAc(b1-3)Gal(b1-4)GlcNAc(b1-3)Gal(b1-4)GlcNAc(b1-3)Gal(b1-4)GlcNAc(b1-2)Man(a1-6)]Man(b1-4)GlcNAc(b1-4)[Fuc(a1-6)]GlcNAc
# Outline: as §1
# [19] = molecular target: Gal(b1-4)GlcNAc(b1-3)Gal(b1-4)GlcNAc(b1-3)Gal(b1-4)GlcNAc(b1-3)Gal(b1-4)GlcNAc(b1-3)Gal(b1-4)GlcNAc(b1-2)[Gal(b1-4)GlcNAc(b1-3)Gal(b1-4)GlcNAc(b1-3)Gal(b1-4)GlcNAc(b1-3)Gal(b1-4)GlcNAc(b1-3)Gal(b1-4)GlcNAc(b1-6)]Man(a1-6)[Gal(b1-4)GlcNAc(b1-3)Gal(b1-4)GlcNAc(b1-3)Gal(b1-4)GlcNAc(b1-3)Gal(b1-4)GlcNAc(b1-3)Gal(b1-4)GlcNAc(b1-2)Man(a1-3)]Man(b1-4)GlcNAc(b1-4)[Fuc(a1-6)]GlcNAc
# Outline: as §1
binder,measurement,setting,value
rCnSL-A (Clitocybe nebularis) (protein) VNPNLPGPNDVFVGFRGTNNIVGAIYEKDGIKDTPLNNGADAEMGPGSYITDGLFTARIFASGSAGNNPGTTATVCKIYASGVQWRGAPKGYIPVAYFGNGPTAEQRRQTYLRTLGLPGTAIRFGNLNTNPGQGPTAPRQMVVPPGPLRSLLKASCFPAADTRLPQTLHYFEKRVDWNIITAADSQTWGH,glycan array binding signal (z-score),Fuc(a1-2)Gal,-0.225
same,glycan array binding signal (z-score),[1],-0.137
same,glycan array binding signal (z-score),[2],-0.176
same,glycan array binding signal (z-score),[3],-0.339
same,glycan array binding signal (z-score),[4],-0.306
same,glycan array binding signal (z-score),[5],-0.002
same,glycan array binding signal (z-score),[6],-0.093
same,glycan array binding signal (z-score),[7],-0.255
same,glycan array binding signal (z-score),Gal(a1-4)Gal(b1-4)Glc,-0.211
same,glycan array binding signal (z-score),Gal(b1-3)Gal(b1-4)GlcNAc,-0.132
same,glycan array binding signal (z-score),[8],1.95
same,glycan array binding signal (z-score),[9],3.37
same,glycan array binding signal (z-score),[10],-0.203
same,glycan array binding signal (z-score),[11],2.67
same,glycan array binding signal (z-score),[12],3.11
same,glycan array binding signal (z-score),[13],5.46
same,glycan array binding signal (z-score),[14],8.55
same,glycan array binding signal (z-score),[15],2.68
same,glycan array binding signal (z-score),[16],10.3
same,glycan array binding signal (z-score),[17],2.36
same,glycan array binding signal (z-score),[18],5.05
same,glycan array binding signal (z-score),[19],13.6
